LmPK inh = inhibitors of Leishmania mexicana pyruvate kinase | Q27686 | purified LmPK, Kinase-Glo ATP luminescence, 1 h | Potency, µM (titrated, usually from 57.5 µM), inactives show at the highest dose activity change, negative = inhibition, actives largely listed as inhibitors | actives 0.37% (n = 290,000) | AID 1721; note: % is set by controls: 0 for no effect and ±100 for the full control effect
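Pyruvate kinase activity monitored as ATP production (luciferase luminescence). Conditions: 0.1 nM enzyme, 0.5 mM PEP, 0.1 mM ADP, 1 h, RT; normalized against uninhibited and no-enzyme wells.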
NS1 inh = inhibitors of influenza NS1 protein function; Potency, µM (series often up to 46.1 µM), for the others: at the highest dose activity, positive = more growth; actives 0.4% (n = 270,000); calls by dose curve; note: actives are rising curves; nearly all actives have a fitted effect of over 50% in size
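A cell-based growth assay was used: compounds that relieve NS1-induced slow growth of budding yeast raise OD600. Assay medium was yeast nitrogen base with ammonium sulphate and -URA supplement, pH 6.0, with 2% galactose.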
TbPYK inhibitor = T. brucei pyruvate kinase inhibition; Q57TT1; actives 0.12% (n = 410,000); AID 624173; TbPYK enzyme, Kinase-Glo Plus ATP luminescence, 45 min; Potency, µM (top dose mostly 76.8 µM), for inactives: at the top dose activity, negative = inhibition, usual class: inhibitors; note: % is set by controls: 0 for no effect and ±100 for the full control effect; nearly all actives have a fitted effect of over 50% in size
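Enzyme and substrate buffer are dispensed first and compound is pin-transferred. ADP at 130 uM final then starts the reaction, which runs 45 min at room temperature. Detection reagent is added for 10 min before luminescence is imaged.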
RE007 growth inh = less growth of the S. pombe RE007 Vpr strain. S. pombe RE007 Vpr strain, BacTiter-Glo ATP luminescence, 24 h. Potency, µM (doses to about 92.2 µM), inactives show at the top dose activity change, negative = less growth, hits mostly inhibitors. actives 0.21% (n = 360,000); active = well fitted falling curve with a large enough effect; inconclusive = small, poorly fitted or top-dose-only effect; inactive = no such curve, though single readings can be large or run the other way; note: % is set by controls: 0 for no effect and ±100 for the full control effect; nearly all actives have a fitted effect of over 50% in size
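Fission yeast strain RE007, carrying one chromosomally integrated HIV-1 vpr copy, was seeded at OD 0.01 in PMG+AL medium with 23 nL pinned compound. After 24 h at 30 °C and 99% humidity, viability was read by BacTiter-Glo luminescence.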
FBPA Giardia inh = inhibitors of Giardia lamblia fructose-1,6-bisphosphate aldolase | A8B2U2 | purified Giardia FBPA | Potency, µM (series often up to 59.6 µM), for inactives: top-dose activity, negative = inhibition, hits mostly inhibitors | actives 0.71% (n = 290,000); note: % is set by controls: 0 for no effect and ±100 for the full control effect; nearly all actives have a fitted effect of over 55% in size
Target sequence (A8B2U2 whole entry, looked up): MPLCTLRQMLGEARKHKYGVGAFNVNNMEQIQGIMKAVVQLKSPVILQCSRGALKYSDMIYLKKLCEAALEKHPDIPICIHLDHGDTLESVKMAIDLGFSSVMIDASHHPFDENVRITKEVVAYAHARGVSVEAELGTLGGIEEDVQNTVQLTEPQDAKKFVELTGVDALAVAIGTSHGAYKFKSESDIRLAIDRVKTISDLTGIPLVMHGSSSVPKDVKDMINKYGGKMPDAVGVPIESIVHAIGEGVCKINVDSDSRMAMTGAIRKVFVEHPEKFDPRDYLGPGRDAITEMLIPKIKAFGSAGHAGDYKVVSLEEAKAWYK
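40 nM FBPA preincubated 10 min at RT with compound (up to 57.5 uM final), then substrate plus GAPDH/TPI/NAD/arsenate coupling and diaphorase/resazurin added. Fluorescence read after 20 min at RT, 525/598 nm.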
Sm TGR block = S. mansoni TGR enzyme inhibition | Q962Y6 | purified TGR, DTNB reduction, TNB absorbance 405 nm | Potency, µM (highest dose often 114 µM), inactives show at the top dose activity change, negative = inhibition, hits mostly inhibitors | actives 3% (n = 360,000) | AID 485364; note: % is set by controls: 0 for no effect and ±100 for the full control effect; nearly all actives have a fitted effect of over 60% in size
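TGR 20 nM + NADPH 100 uM (dispensed conc.), cpd preinc 15 min RT; start with NADPH (500 uM addition) then DTNB (15 mM addition). Kinetic TNB absorbance, 405 nm filter. Four-parameter Hill fit across titration.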
* hit, by the source's call; ? = inconclusive; . = no result shown; [ ] = another dose, or the depositor's remark. Sampled rows, rich in hits. Any-hit rate of the full collection: about 3.5%. Unless noted, calls come from the whole dose curve; as a rule, active = well fitted curve in the direction sought with a large enough effect; inconclusive = small, poorly fitted or top-dose-only effect, or another doubt; inactive = no such curve, though single readings can be large; an effect the other way counts as inactive or inconclusive. Potency is the fitted concentration of half-maximal effect.

SMILES	LmPK inh	NS1 inh	TbPYK inhibitor	RE007 growth inh	FBPA Giardia inh	Sm TGR block
C(=N\Nc1nc2ccccc2[nH]1)/c1ccncc1	1%[11.5 µM]	.	-1%	0%	3%	16%
C/C=C/c1ccc(Oc2nnnn2-c2ccc(C(=O)O)cc2)c(OC)c1	-7%	-46%	-11%	-2%	29%	35µM*
O=C(O)c1ccc(Nc2cc(Cl)c3nonc3c2[N+](=O)[O-])cc1	2%	.	-5%	0%	-13%	0.32µM*
Cc1ccc(CN2CCNC(=O)C2CC(=O)O)o1 (stereo not drawn)	4%	2%	-2%	12%	-8%	45µM*
COc1ccc(NC(=O)CSc2nc(-c3ccco3)nc3cc(=O)[nH]n23)cc1Cl	-1%	2%	-6%	-5%	.	?
Cc1ccc2c(c1)c(=O)c(C(=O)c1ccncc1)cn2CC(=O)Nc1ccccc1Cl	.	.	-1%	.	.	-7%
COc1ccc(NC(=O)/C(Cl)=C(/Cl)S(=O)(=O)Cc2ccc(C)cc2)cn1	1%	-231%	11%	?	-7%	2.5µM*
O=C(/C=C/c1ccco1)Nc1nc(-c2ccc(F)c(F)c2)cs1	1%	-1%	-1%	13%	5%	40µM*
COc1ccc2nc3oc(C(=O)Nc4ccc(OC)c(OC)c4)cc3cc2c1	22µM*	?	-26%	-8%	0%	4%
NC(N)=NS(=O)(=O)c1ccc(NC(=S)NC(=O)/C=C/c2ccco2)cc1	3%	12%	-5%	-12%	0%	-36%
CCCOc1ccc(N2C(=O)CC(N3CCOCC3)C2=O)cc1 (stereo not drawn)	2%	-46%	-3%	?	9%	-18%
CC(C)c1cc(CNC(=O)CC2C(=O)NCCN2CC2CCCCC2)on1 (stereo not drawn)	7%	8%	1%	-5%	-12%	50µM*
O=C1C2CCCN2C(c2cccnc2)N1c1ccc(Cl)cc1 (stereo not drawn)	-2%	-30%	4%	-15%	1%	-19%
CCC(C)(C)n1nnnc1C(c1ccccc1)N1CCc2ccccc2C1 (stereo not drawn)	9%	2%	0%	32%	-1%	?
O=C(O)c1ccc(NC(=S)NC(=O)c2ccc(-c3ccc(Br)cc3)o2)cc1	2%	7%	-11%	-5%	?	32µM*
CCOC(=O)NC1(NC2CCCCC2)Oc2ccccc2O1	-2%	-71%	-9%	14%	-29%	16µM*
Cc1ccc(C(=O)O)cc1NC(=S)NC(=O)c1ccc(-c2ccc(Cl)cc2)o1	9%	6%	4%	7%	-14%	10µM*
CC(C)C[C@H](N)c1nnc(SCc2ccc(Cl)cc2Cl)o1	.	.	3%	.	.	8%
Cc1ccc(C)c(Cn2c(=O)n(CCc3ccccc3)c(=O)c3c(C)c(C)sc32)c1	.	.	5%	.	.	1%
O=C(NC1CC(=O)N(c2ccccc2)C1)C1CCCCC1 (stereo not drawn)	.	.	1%	.	.	-1%
CC(=O)Nc1ccc(NC(=S)NC(=O)c2ccc(C(C)(C)C)cc2)cc1	.	.	-3%	.	.	.
CCOc1ccc(-c2cc(C(=O)Nc3ccc(NC(C)=O)cc3)no2)cc1	.	.	-10%	.	.	0%
CCCn1cc2c(c1-c1ccc(C)cc1)c(=O)n(C)c(=O)n2C	0%	-5%	-1%	16%	0%	0%
Cc1ccc(-c2cc(C(=O)N3CC(C)OC(C)C3)c3ccccc3n2)o1 (stereo not drawn)	.	.	-21%	1%	.	40µM*
C[C@H]1[C@@H]2Cc3ccc(O)cc3[C@]1(C)CCN2C	.	.	-10%[386 µM]	.	.	.
SMILES	LmPK inh	NS1 inh	TbPYK inhibitor	RE007 growth inh	FBPA Giardia inh	Sm TGR block
O=C(NCc1ccccc1Cl)c1cc2c(s1)-c1ccc(Cl)cc1SC2	.	.	-9%	.	.	-10%
CCCCn1c(=O)[nH]c(=O)c2c1nc(Cn1ncc(Cl)c(Cl)c1=O)n2CCC	-2%	14%	-5%	2%	1%	18µM*
COC(=O)c1ccc(NC2CC(=O)N(c3ccccc3C)C2=O)cc1 (stereo not drawn)	-3%	-11%	-7%	-5%	4%	32µM*
COc1cc(C2C(C#N)=C(N)Oc3cc(C)n(CC4CCCO4)c(=O)c32)cc2c1OCO2 (stereo not drawn)	4%	18%	4%	23%	?	45µM*
CCOC(=O)c1c(NC(=O)CSc2cccc[n+]2[O-])sc(C(=O)Nc2ccccc2)c1C	2%	.	-14%	-5%	?	-3%
COc1cccc(-c2nc(CS(=O)(=O)CC(=O)N3CCCCC3)c(C)o2)c1	0%	1%	-13%	9%	12%	?
COCCn1c(C)cc(C(=O)CSc2nc(C)c(C)c(C)n2)c1C	11%	.	-24%	-5%	-17%	-17%
COc1ccc(CN2CCN(Cc3c[nH]c4ccccc34)CC2)cc1OC	.	.	6%	-10%	.	.
O=C(/C=C/c1ccco1)N(Cc1cccc(Br)c1)C1CCS(=O)(=O)C1 (stereo not drawn)	2%	8%	-22%	-6%	0%	3.2µM*
COc1cccc(N2CCN(C(=O)c3cnc4c(-c5ccccc5)c(C)nn4c3C)CC2)c1	.	.	0%	.	.	0%
Cc1sc2nc3ccc(NCc4ccco4)nn3c(=O)c2c1C	-4%	-32%	-11%	-5%	0%	35µM*
Cc1nn(Cc2ccccc2)c2c1C(c1ccco1)C(C#N)=C(N)O2 (stereo not drawn)	7%	-33%	-13%	2%	?	50µM*
CCn1c(-c2ccco2)nc2ccccc21	-7%	-18%	-7%	-4%	-5%	32µM*
O=C1NCCN(Cc2c(F)cccc2Cl)C1CC(=O)N1CCCO1 (stereo not drawn)	2%	1%	-5%	1%	-12%	28µM*
CC(=O)N1CCc2cc(C(=O)CN3CCC(C)CC3)ccc21	0%	-1%	5%	-7%	-13%	28µM*
Cc1ccc2c(=O)cc(C(=O)Nc3ccc(S(=O)(=O)N(C)c4ccccc4)cc3)oc2c1C	.	.	2%	.	.	-8%
CC1=CC2(O)OCCN(CCO)C2=CC1=O (stereo not drawn)	-17%	?	-24%	-4%	?	20µM*
CCCCn1c(=S)[nH]c2c(=O)n(C)c(=O)n(C)c21	.	.	?	-10%	.	.
Cc1ccc(C)c(-n2c(N)c(C#N)c3nc4ccccc4nc32)c1	.	.	1%	.	.	-13%

High-throughput results as filed in PubChem BioAssay.
